The full list was thinned out, with the strongest signals kept by preference.
How the values were obtained:
Assay in all cases: glycan array binding signal (z-score within array); higher = stronger binding
Settings in all cases: glycan notation: IUPAC condensed, linker removed
[1] = biological target: Fuc(a1-2)Gal(b1-3)GlcNAc(b1-2)Man(a1-3)[Fuc(a1-2)Gal(b1-3)GlcNAc(b1-2)Man(a1-6)]Man(b1-4)GlcNAc(b1-4)GlcNAc
Outline: (§1)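 Glycan array data were curated from 3228 arrays in the Consortium for Functional Glycomics database and kept only where the protein sequence was available. Glycan names were converted to IUPAC-condensed notation, and columns mapping to the same glycan were averaged. The binding signal is a within-array Z-score, averaged across arrays of the same protein sequence at different concentrations or buffers and across linkers. Negative Z-scores can be read as non-binding.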

[2] = biological target: Fuc(a1-2)Gal(b1-3)GlcNAc(b1-3)[Neu5Ac(a2-6)Gal(b1-4)GlcNAc(b1-6)]Gal(b1-4)Glc
Outline: as §1

[3] = biological target: Fuc(a1-2)Gal(b1-3)[Fuc(a1-4)]GlcNAc(b1-3)[Gal(b1-4)GlcNAc(b1-6)]Gal(b1-4)Glc
Outline: as §1

[4] = biological target: Fuc(a1-2)[Gal(a1-3)]Gal(b1-3)GlcNAc(b1-2)Man(a1-3)[Fuc(a1-2)[Gal(a1-3)]Gal(b1-3)GlcNAc(b1-2)Man(a1-6)]Man(b1-4)GlcNAc(b1-4)[Fuc(a1-6)]GlcNAc
Outline: as §1

[5] = biological target: Fuc(a1-2)[Gal(a1-3)]Gal(b1-3)GlcNAc(b1-6)GalNAc
Outline: as §1

[6] = biological target: Fuc(a1-2)[GalNAc(a1-3)]Gal(b1-4)GlcNAc(b1-2)Man(a1-3)[Fuc(a1-2)[GalNAc(a1-3)]Gal(b1-4)GlcNAc(b1-2)Man(a1-6)]Man(b1-4)GlcNAc(b1-4)GlcNAc
Outline: as §1

[7] = biological target: Fuc(a1-3)[Gal3S(b1-4)]GlcNAc
Outline: as §1

[8] = biological target: Fuc(a1-3)[Gal3S(b1-4)]GlcNAc6S
Outline: as §1

[9] = biological target: Gal(a1-3)Gal(b1-4)GlcNAc(b1-3)GalNAc
Outline: as §1

[10] = biological target: Gal(a1-3)Gal(b1-4)[Fuc(a1-3)]GlcNAc(b1-2)Man(a1-3)[Gal(a1-3)Gal(b1-4)[Fuc(a1-3)]GlcNAc(b1-2)Man(a1-6)]Man(b1-4)GlcNAc(b1-4)GlcNAc
Outline: as §1

[11] = biological target: Gal(a1-3)[Gal(a1-4)]Gal(b1-4)GlcNAc
Outline: as §1

[12] = biological target: Gal(a1-4)Gal(b1-4)GlcNAc
Outline: as §1

[13] = biological target: Gal(a1-4)Gal(b1-4)GlcNAc(b1-2)Man(a1-3)[Gal(a1-4)Gal(b1-4)GlcNAc(b1-2)Man(a1-6)]Man(b1-4)GlcNAc(b1-4)GlcNAc
Outline: as §1

[14] = biological target: Gal(b1-3)GlcNAc(b1-2)Man(a1-3)[GlcNAc(b1-4)][Gal(b1-3)GlcNAc(b1-2)Man(a1-6)]Man(b1-4)GlcNAc(b1-4)GlcNAc
Outline: as §1

[15] = biological target: Gal(b1-3)GlcNAc(b1-3)Gal(b1-4)Glc
Outline: as §1

[16] = biological target: Gal(b1-3)GlcNAc(b1-3)Gal(b1-4)[Fuc(a1-3)]GlcNAc
Outline: as §1

[17] = biological target: Gal(b1-3)[Fuc(a1-4)]GlcNAc(b1-6)GalNAc
Outline: as §1

[18] = biological target: Gal(b1-3)[GlcNAc(b1-6)]GalNAc
Outline: as §1

[19] = biological target: Gal(b1-3)[Neu5Ac(a2-6)]GalNAc
Outline: as §1

[20] = biological target: Gal(b1-4)GlcNAc(b1-2)[Gal(b1-4)GlcNAc(b1-6)]Man(a1-6)[Gal(b1-4)GlcNAc(b1-2)Man(a1-3)]Man(b1-4)GlcNAc(b1-4)[Fuc(a1-6)]GlcNAc
Outline: as §1

[21] = biological target: Gal(b1-4)GlcNAc(b1-3)Gal(b1-4)GlcNAc(b1-2)[Gal(b1-4)GlcNAc(b1-3)Gal(b1-4)GlcNAc(b1-6)]Man(a1-6)[Gal(b1-4)GlcNAc(b1-3)Gal(b1-4)GlcNAc(b1-2)Man(a1-3)]Man(b1-4)GlcNAc(b1-4)[Fuc(a1-6)]GlcNAc
Outline: as §1

[22] = biological target: Gal(b1-4)GlcNAc(b1-3)Gal(b1-4)GlcNAc(b1-3)Gal(b1-4)GlcNAc(b1-3)Gal(b1-4)GlcNAc(b1-2)Man(a1-3)[Gal(b1-4)GlcNAc(b1-3)Gal(b1-4)GlcNAc(b1-3)Gal(b1-4)GlcNAc(b1-3)Gal(b1-4)GlcNAc(b1-2)Man(a1-6)]Man(b1-4)GlcNAc(b1-4)[Fuc(a1-6)]GlcNAc
Outline: as §1

[23] = biological target: Gal3S(b1-3)GlcNAc
Outline: as §1

[24] = biological target: Gal3S(b1-4)[Fuc(a1-3)]GlcNAc
Outline: as §1

[25] = biological target: Glc(b1-4)Glc
Outline: as §1

[26] = biological target: GlcNAc(a1-4)Gal(b1-4)GlcNAc(b1-3)Gal(b1-4)[Fuc(a1-3)]GlcNAc(b1-3)Gal(b1-4)[Fuc(a1-3)]GlcNAc
Outline: as §1

[27] = biological target: GlcNAc(b1-2)Gal(b1-3)GalNAc
Outline: as §1

[28] = biological target: GlcNAc(b1-2)Man(a1-3)[GlcNAc(b1-2)Man(a1-6)]Man(b1-4)GlcNAc(b1-4)GlcNAc
Outline: as §1

[29] = biological target: GlcNAc(b1-2)[GlcNAc(b1-4)]Man(a1-3)[GlcNAc(b1-4)][GlcNAc(b1-2)[GlcNAc(b1-6)]Man(a1-6)]Man(b1-4)GlcNAc(b1-4)[Fuc(a1-6)]GlcNAc
Outline: as §1

[30] = biological target: GlcNAc(b1-3)Gal(b1-4)GlcNAc(b1-3)Gal(b1-4)GlcNAc(b1-2)Man(a1-3)[GlcNAc(b1-3)Gal(b1-4)GlcNAc(b1-3)Gal(b1-4)GlcNAc(b1-2)Man(a1-6)]Man(b1-4)GlcNAc(b1-4)GlcNAc
Outline: as §1

[31] = biological target: GlcNAc(b1-3)Gal(b1-4)GlcNAc(b1-3)Gal(b1-4)GlcNAc(b1-3)Gal(b1-4)GlcNAc(b1-2)[GlcNAc(b1-3)Gal(b1-4)GlcNAc(b1-3)Gal(b1-4)GlcNAc(b1-3)Gal(b1-4)GlcNAc(b1-6)]Man(a1-6)[GlcNAc(b1-3)Gal(b1-4)GlcNAc(b1-3)Gal(b1-4)GlcNAc(b1-3)Gal(b1-4)GlcNAc(b1-2)Man(a1-3)]Man(b1-4)GlcNAc(b1-4)[Fuc(a1-6)]GlcNAc
Outline: as §1

[32] = biological target: GlcNAc(b1-4)GlcNAc(b1-4)GlcNAc(b1-4)GlcNAc(b1-4)GlcNAc
Outline: as §1

[33] = biological target: Man(a1-3)[Man(a1-6)]Man(b1-4)GlcNAc(b1-4)GlcNAc
Outline: as §1

[34] = biological target: Neu5Ac(a2-3)Gal(b1-3)[GlcNAc(b1-6)]GalNAc
Outline: as §1

[35] = biological target: Neu5Ac(a2-3)Gal(b1-4)Glc
Outline: as §1

[36] = biological target: Neu5Ac(a2-3)Gal(b1-4)GlcNAc(b1-2)Man
Outline: as §1

[37] = biological target: Neu5Ac(a2-3)Gal(b1-4)GlcNAc(b1-6)[Neu5Ac(a2-3)Gal(b1-3)]GalNAc
Outline: as §1

[38] = biological target: Neu5Ac(a2-3)Gal(b1-4)[Fuc(a1-3)]GlcNAc(b1-3)GalNAc
Outline: as §1

[39] = biological target: Neu5Ac(a2-6)Gal(b1-4)GlcNAc(b1-2)Man(a1-6)[Gal(b1-4)GlcNAc(b1-2)Man(a1-3)]Man(b1-4)GlcNAc(b1-4)GlcNAc
Outline: as §1

[40] = biological target: Neu5Ac(a2-6)Gal(b1-4)GlcNAc(b1-3)Gal(b1-3)GlcNAc
Outline: as §1

[41] = biological target: Neu5Ac(b2-6)Gal(b1-4)GlcNAc
Outline: as §1

B1: GS7807I-bvu-563-22-563 (Bacteroides vulgatus) (protein)
chain: IFSSCTDDFEKLNTSNIQVDPADLPFAAQCTEPMTYCYPPQQNMFQFWTNLTIDLYGGYFMTPNGNFTNGDMGENRGHSGGMYENYYLHIFNNTRRIIAQCDASGERGLSGVMRIVQAYGTLMTTDAYGPIPYSSILSGENEVYFEFDSQKDLYKAMLEDLSTAITDISAMGADEIAKLKSFDCWCNGDKDLWVKIANTMKLRMALRLSKRETEAGNAGMNLKAIATEAAQNTLATVNKDILIDKSLENEMWLMFNWGDCGFNANLVTIMSGTKDPRQPLYMTLNTGDIKNEAGTTTVAANSQYLGIRFASGLPAKPNSWGNFSGWIQGNNGSSYSMPLPIMKAAEAYFLLAEAKLRWDIGSESVKNLYENGIRVSMTNELAYRGAYAGIKEYPEGAVDAYINGTSTQIDYTDPIKAELSTPAVNKLSVKWDESASNEEKLERIITQKWLALFPLSTEGWAEQRRTGYPRFFPAFVNESNGAVNTEEGVRRVIYSSQAYDANAKGVEGGIKLLDEENSSKFGISGDKGGTHLWWDNADKGNF
[1]
  glycan array binding signal (z-score): 4.25
[2]
  glycan array binding signal (z-score): -0.639
[3]
  glycan array binding signal (z-score): -0.806
[4]
  glycan array binding signal (z-score): -0.026
[5]
  glycan array binding signal (z-score): 0.231
[6]
  glycan array binding signal (z-score): 0.159
[7]
  glycan array binding signal (z-score): 0.384
[8]
  glycan array binding signal (z-score): 0.755
[9]
  glycan array binding signal (z-score): -1.06
[10]
  glycan array binding signal (z-score): 3.63
[11]
  glycan array binding signal (z-score): 0.09
[12]
  glycan array binding signal (z-score): 0.073
[13]
  glycan array binding signal (z-score): 2.76
[14]
  glycan array binding signal (z-score): 3.75
[15]
  glycan array binding signal (z-score): -1.02
[16]
  glycan array binding signal (z-score): -0.396
[17]
  glycan array binding signal (z-score): -0.343
[18]
  glycan array binding signal (z-score): -0.484
[19]
  glycan array binding signal (z-score): 0.238
[20]
  glycan array binding signal (z-score): -0.297
[21]
  glycan array binding signal (z-score): 2.61
[22]
  glycan array binding signal (z-score): 3.21
[23]
  glycan array binding signal (z-score): 1.03
[24]
  glycan array binding signal (z-score): 0.875
[25]
  glycan array binding signal (z-score): -0.567
[26]
  glycan array binding signal (z-score): 2.71
[27]
  glycan array binding signal (z-score): 0.388
[28]
  glycan array binding signal (z-score): -0.694
[29]
  glycan array binding signal (z-score): -1.04
[30]
  glycan array binding signal (z-score): 2.79
[31]
  glycan array binding signal (z-score): 3.79
[32]
  glycan array binding signal (z-score): -0.951
[33]
  glycan array binding signal (z-score): -0.233
[34]
  glycan array binding signal (z-score): 0.671
[35]
  glycan array binding signal (z-score): 0.689
[36]
  glycan array binding signal (z-score): 2.84
[37]
  glycan array binding signal (z-score): -0.221
[38]
  glycan array binding signal (z-score): 5.03
[39]
  glycan array binding signal (z-score): 1.71
[40]
  glycan array binding signal (z-score): -0.945
[41]
  glycan array binding signal (z-score): -0.47

Reference: the supplement of paper PMC8728848
